Records with an inconclusive call do not appear. Where a call stands in place of a potency, no number is given. A number with no mark means an inactive call. The source made the active and inactive calls. Calls follow the shape of the full dose curve.
Assay: p53 small molecule agonists, cell-based qHTS assay with human liver microsomes (AID 1963577);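 also: p53 response element beta-lactamase reporter cells with liver microsomes plus NADPH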
Conditions: HCT-116 p53RE-bla with human liver microsomes, ratio, 16 h; series mostly up to 66 µM
Description: National Center for Advancing Translational Sciences [NCATS]
Division of Preclinical Innovation [DPI]
U.S. Environmental Protection Agency [EPA]
National Institutes of Environmental Health Sciences [NIEHS]
National Toxicology Program [NTP]
U.S. Food and Drug Administration [FDA]
p53, a tumor suppressor protein, is activated following cellular insult, including DNA damage and other cellular stresses. The activation of p53 regulates cell fate by inducing DNA repair, cell cycle arrest, apoptosis, or cellular senescence. The activation of p53, therefore, is a good indicator of DNA damage and other cellular stresses. […] The activation of the reporter gene under culture conditions can be detected by fluorescence intensity.
Tox21 Assay Protocol Summary:
The p53RE-bla cells were dispensed at 4,000cells/3ul/well in 1536-well black-clear bottom plates. After the assay plates were incubated at 37 C, 5% CO2 incubator for 5 hours, 23 nL of compounds dissolved in DMSO, positive controls or DMSO only was transferred to the assay plate. Following compound addition, 3 uL of human liver microsomes (XenoTech, Kansas City, KS) at final concentration of 0.5 mg/mL and 1uL of Beta-Nicotinamide adenine dinucleotide 2-phosphate (NADPH) at final concentration of 0.5 mg/mL were transferred to the assay plate. The plates were incubated at 37 C for 16 hours. 1 uL of LiveBLAzer detection mixture was added to each well and the plates were incubated at room temperature in the dark for 2 h.

Compound | Potency | activation
CC(C)(C)c1cc(C=O)cc(C(C)(C)C)c1O | inactive | –
CC(C)CCCC(C)(C)O | inactive | –
COC(C)(C)CCCC(C)CC=O (stereo not given) | inactive | –
O=C(O)P(=O)(O)O | inactive | –
CCOC(=O)C1=NN(c2ccc(Cl)cc2Cl)C(C)(C(=O)OCC)C1 (stereo not given) | inactive | –
CC1=C2[C@@H]([C@H](C)CC[C@H]2/C=C(\C)C(=O)O)[C@H](O)C1 | inactive | –
Cc1cn([C@@H]2O[C@H](CO)[C@@H](O)[C@@H]2F)c(=O)[nH]c1=O | inactive | –
CCCCCCCCc1ccc(S(=O)(=O)O)cc1 | inactive | –
CNCCc1ccccn1 | inactive | –
O=C(c1ccc(F)cc1)C1CCN(CCn2c(=O)[nH]c3ccccc3c2=O)CC1 | inactive | –
OCCNCc1ccccc1 | inactive | –
CC(=O)O[C@H]1C[C@@H]2CC[C@@H]3[C@H](CC[C@@]4(C)[C@H]3C[C@H]([N+]3(C)CCCCC3)[C@@H]4OC(C)=O)[C@@]2(C)C[C@@H]1N1CCCCC1 | inactive | –
CCCCNc1ccc(C(=O)OCCN(C)C)cc1 | inactive | –
CC(C)C/C=C(\C=O)c1ccccc1 | inactive | –
Nc1nnc(-c2cccc(Cl)c2Cl)c(N)n1 | inactive | –
O=C(N[C@@H](Cc1ccccc1)[C@@H](O)C(=O)N1C[C@@H](O)[C@@H](O)C1)c1cc2cc(Cl)ccc2[nH]1 | inactive | –
CC(C)[N+](C)(C)CC(O)COc1cccc2ccccc12 (stereo not given) | inactive | –
CC(O)CN(CCCN(C)C)CCCN(C)C (stereo not given) | inactive | –
CC1OC(=O)C(C)OC1=O (stereo not given) | inactive | –
COc1cccc(O)c1O | inactive | –

Compound | Potency | activation
CCCCC/C=C/CC(=O)OC | inactive | –
CCOc1nc(F)cc2nc(S(=O)(=O)Nc3c(Cl)cccc3C(=O)OC)nn12 | inactive | –
CCCCCCCCCCCCCCCC(=O)OC[C@H](O)[C@H]1OC(=O)C(O)=C1O | inactive | –
NS(=O)(=O)c1cc2c(cc1Cl)CN(C1CCCCC1)C2=O | inactive | –
Oc1cc(O)c(Cl)cc1Cl | inactive | –
Nc1nc2c(ncn2CCC(CO)CO)c(=O)[nH]1 | inactive | –
COc1ccc(C(=O)c2ccc(OC)cc2O)c(O)c1 | inactive | –
FC(F)(F)C(F)(F)C(F)(F)C(F)(F)C(F)(F)C(F)(F)C(F)(F)C(F)(F)C(F)(F)C(F)(F)F | – | 0.0412% [at 5.99 µM]
Cc1ccco1 | inactive | –
CCCCCCCC(C)=O | inactive | –
C=COC(=O)C(C)(CC)CCC(C)C (stereo not given) | inactive | –
COc1cc2c(cc1OC)C(C(C(=O)N(CCc1ccc(OC)c(OC)c1OC)CCc1ccc(OC)c(OC)c1OC)c1ccccc1)=NCC2 (stereo not given) | inactive | –
CCC(C(=O)O)c1ccc(N2Cc3ccccc3C2=O)cc1 (stereo not given) | inactive | –
CCOC(=O)/C=C/C(=O)O | inactive | –
O=C(OCC(COC(=O)c1ccccc1)(COC(=O)c1ccccc1)COC(=O)c1ccccc1)c1ccccc1 | inactive | –
CC(C)c1ccc(C(=O)N=C(N)N)cc1S(C)(=O)=O | inactive | –
COCCCCCCCCOCCC[Si](C)(O[Si](C)(C)C)O[Si](C)(C)C | inactive | –
CCCN(CCC)C(=O)C(CCC(=O)O)NC(=O)c1ccccc1 (stereo not given) | inactive | –
CCCCCc1ccco1 | inactive | –
[O]=[Mo](=[O])=[O] | – | -1.11% [at 13.5 µM]

From PubChem BioAssay (Tox21)
